This passage reports Inhibition results from ChEMBL document CHEMBL4513146, “CO-ADD screening of Karazin Kharkiv National University (Ukraine) compounds”.

Entries with a potency or affinity are not part of this list.

In one experiment the test system is Staphylococcus aureus. To be noted: Concentration 32 ug.mL-1;; ASSAY_TEST Inhibition of Bacterial Growth; detection method Absorption (OD600); MEDIA CAMHB; plate type 384well; NBS; CORNING #3640; time 18 hr.
The subject of another experiment is Escherichia coli. To be noted: Concentration 32 ug.mL-1;; ASSAY_TEST Inhibition of Bacterial Growth; detection method Absorption (OD600); MEDIA CAMHB; plate type 384well; NBS; CORNING #3640; time 18 hr.

A word on the Inhibition: it is the change of the read-out against control, counted positive when it falls. Take `O=c1c2sccc2n2c(=O)n(Cc3c(F)cccc3Cl)nc2n1CCc1ccccc1`: the Inhibition with Staphylococcus aureus was 3.01%; in the experiment with Escherichia coli, -6.52%.
Taken in the same sequence, the figures for `CC(=O)c1ccc(NC(=O)Cn2nc3ccc(-c4ccc(C)cc4)nn3c2=O)cc1` were 10.69% and -3.43%.
For the compound `O=C(Cn1nc2ccc(Sc3cccc(F)c3)nn2c1=O)Nc1cccc(C(F)(F)F)c1`, the Inhibition with Staphylococcus aureus is listed as 5.63%; with Escherichia coli, -8.75%.
Taken in the same sequence, the figures for `COc1ccccc1N1CCN(C(=O)Cn2nc3c(Oc4ccc(C)cc4)nccn3c2=O)CC1` were 6.41% and 0.36%.
The like results for `CCCCOc1ccc(-c2cc3c4nnc(SCC(=O)Nc5cc(F)ccc5C)n4ccn3n2)cc1` were, in that order, -12.48% and -11.69%.
Taken in the same sequence, the figures for `O=C(Cn1nc2ccc(Sc3cccc(F)c3)nn2c1=O)Nc1ccc(Cl)cc1` were 7.1% and -8.49%.
As for `CC(C)CCNC(=O)Cn1nc2n(CC(C)C)c(=O)c3sccc3n2c1=O`, the figures for the Inhibition in the experiment with Staphylococcus aureus and in the experiment on Escherichia coli were 4.95% and -1.56%, respectively.
Consider `COC(=O)c1cccc(NC(=O)Cn2nc3c(SCc4ccc(Cl)cc4)nccn3c2=O)c1`, for which the Inhibition is reported as 6.19% with Staphylococcus aureus and -8.47% in the experiment on Escherichia coli.
In the case of `COc1ccc(CNC(=O)Cn2nc3c4cc(-c5ccc(Cl)cc5)nn4ccn3c2=O)cc1`, the Inhibition amounted to 6.34% in the experiment with Staphylococcus aureus and 4.2% with Escherichia coli.
The like results for `COc1ccc(NC(=O)c2ccc3nn(CC(=O)Nc4cccc(OC)c4)c(=O)n3c2)cc1` were, in that order, 15.63% and 0.97%.
Taken in the same sequence, the figures for `Cc1ccc(-c2ccc3nn(Cc4ccc(N5CCCC5=O)cc4)c(=O)n3n2)cc1` were 5.05% and -5.45%.
In the case of `Cc1nnc2ccc(S(=O)(=O)N(Cc3ccccc3F)c3ccc(F)c(F)c3)cn12`, the Inhibition with Staphylococcus aureus is reported as 3.86%; in the experiment on Escherichia coli it was -6.57%.
Consider `COc1ccc(NC(=O)Cn2nc3ccc(SC4CCCCC4)nn3c2=O)cc1OC`, for which the Inhibition is on record as 3.6% with Staphylococcus aureus and -2.79% in the experiment on Escherichia coli.
Taken in the same sequence, the figures for `Cc1ccccc1Oc1nccn2c(=O)n(CC(=O)Nc3ccc(Cl)c(Cl)c3)nc12` were 7.54% and -4.77%.
On to `CSc1cccc(NC(=O)Cn2nc3c4c5c(sc4ncn3c2=O)CCCC5)c1`, for which the Inhibition in the experiment with Staphylococcus aureus was -8.02%; with Escherichia coli, -9.58%.
The like results for `Cc1ccc(C(=O)CSc2nnc3c(=O)n(-c4ccc(F)cc4)ccn23)c(C)c1` were, in that order, 7.85% and -6%.
The like results for `Cc1ccc(-c2cc3c4nnc(CCC(=O)NCc5ccc(C(F)(F)F)cc5)n4ccn3n2)cc1C` were, in that order, 3.78% and -2.88%.
The like results for `COc1cc(OC)c(NC(=O)Cn2nc3ccc(-c4ccc(C)c(C)c4)nn3c2=O)cc1Cl` were, in that order, 2.47% and -7.33%.
On to `Cc1nnc2c(S(=O)(=O)N(Cc3ccccc3Cl)c3ccc(F)c(F)c3)cccn12`, for which the Inhibition with Staphylococcus aureus is recorded as 38.47%; with Escherichia coli, -6.82%.
Taken in the same sequence, the figures for `CCc1ccc(NC(=O)Cn2nc3n(Cc4ccco4)c(=O)c4sccc4n3c2=O)cc1` were -4.41% and -6.35%.
The like results for `Cc1ccc(NC(=O)Cn2nc3cc(C)nc(Nc4ccc(F)c(C)c4)n3c2=O)cc1` were, in that order, 11.03% and 0.27%.
Taken in the same sequence, the figures for `CSc1cccc(NC(=O)Cn2nc3ccc(C(=O)NCc4ccccc4)cn3c2=O)c1` were 5.85% and -2.4%.
For `CCCCN(C)c1ccc2nnc(CCc3nc(-c4cc(OC)cc(OC)c4)no3)n2n1`, the Inhibition in the experiment with Staphylococcus aureus is given as -6.16%; with Escherichia coli, -4.97%.
For `CC(C)Cn1c(=O)c2sccc2n2c(=O)n(Cc3ccc(N4CCCC4=O)cc3)nc12`, the Inhibition is reported as -1.91% in the experiment on Staphylococcus aureus and -2.57% in the experiment on Escherichia coli.
Turning to `COc1ccccc1-n1ccn2c(SCC#N)nnc2c1=O`, the Inhibition in the experiment on Staphylococcus aureus is 15.53%; with Escherichia coli, 0.38%.
The like results for `O=C(CSc1nnc2c(=O)n(-c3ccc(Br)cc3)ccn12)Nc1cccc(Cl)c1` were, in that order, 2.58% and -6.43%.
As to `Cc1ccc(NC(=O)Cn2nc3c(N4CC(C)CC(C)C4)nccn3c2=O)c(F)c1` (configuration not stated), the Inhibition in the experiment with Staphylococcus aureus is recorded as 10.72%; in the experiment with Escherichia coli it was 1.48%.
For the compound `COc1ccc(NC(=O)Cn2nc3ccc(SCc4ccc(Cl)cc4)nn3c2=O)cc1Cl`, the Inhibition is on record as -4.58% with Staphylococcus aureus and -11.11% in the experiment with Escherichia coli.
Take `N#Cc1ccc(NC(=O)Cn2nc3c(SCc4ccc(Cl)cc4)nccn3c2=O)cc1`: the Inhibition was 9.38% in the experiment with Staphylococcus aureus and -2.23% in the experiment on Escherichia coli.
The like results for `CC(C)c1nnc2c(=O)n(CC(=O)Nc3ccc4c(c3)OCO4)c3ccccc3n12` were, in that order, -1.02% and -3.49%.
Taken in the same sequence, the figures for `O=C(Cn1nc2c3cc(-c4ccc(Cl)cc4)nn3ccn2c1=O)Nc1ccc2c(c1)OCO2` were 8.69% and 2.9%.
Take `CCCCOc1ccc(-c2cc3c4nnc(SCC(=O)Nc5c(C)cccc5C)n4ccn3n2)cc1`: the Inhibition in the experiment on Staphylococcus aureus was -7.16%; in the experiment with Escherichia coli, -10.46%.
Taken in the same sequence, the figures for `COc1ccc(-c2cc3c4nnc(CCC(=O)NCc5ccccc5Cl)n4ccn3n2)cc1` were 0.8% and -2.58%.
On to `Cc1cc(C)cc(Nc2nc(C)cc3nn(CC(=O)NC4CCCC4)c(=O)n23)c1`, for which the Inhibition in the experiment with Staphylococcus aureus is given as 11.66%; with Escherichia coli it was 0.01%.
As for `COc1cccc(Sc2nc3ccccc3n3c(=O)n(CC(=O)Nc4c(C)cc(C)cc4C)nc23)c1`, the Inhibition is given as 1.84% with Staphylococcus aureus and -6.13% with Escherichia coli.
The like results for `COc1cc(NC(=O)Cn2nc3c(Oc4ccccc4)nccn3c2=O)cc(OC)c1` were, in that order, 11.4% and 1.31%.
